Experiment [1] relates to Plasmodium falciparum NF54/iGP1_RE9H ulg8 stage V gametocytes. Description: gametocyte viability (luciferase signal relative to DMSO control) (% of DMSO control); higher = less gametocytocidal activity, active = 50 or less. The settings on record: exposure time: 72 h. On the procedure: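 Synchronous P. falciparum NF54/iGP1_RE9H ulg8 mature stage V gametocytes (day 12) were exposed to Cayman Epigenetics Screening Library compounds at 10 µM or 1 µM for 72 h at 37 °C. Viability was read as RE9H luciferase bioluminescence, normalised to DMSO plate controls (100%); 50 µM methylene blue was the positive control.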

Experiment [2] shares this test system. The experiment is described as follows: gametocyte viability (luciferase signal relative to DMSO control) (% of DMSO control); higher = less gametocytocidal activity, active = 50 or less. The settings on record: exposure time: 72 h. The method, boiled down:
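Stage V gametocytes of the NF54/iGP1_RE9Hulg8 line (day 12; ~2.5% gametocytemia, 3% hematocrit), in medium containing 0.5% Albumax II, were dispensed into 96-well plates with compounds spotted in nanolitre volumes from 10 mM DMSO stocks, for final concentrations of 10 µM or 1 µM in a single well each. After 72 h at 37 °C, 90 µl from each well was combined with 10 µl D-luciferin (30 mg/ml), and luminescence was measured on an IVIS Lumina II. Viability was expressed against the mean of the DMSO vehicle wells on the same plate.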
The source holds these as a separate data set.

The structures appear in SMILES notation. “And” between values parts separate entries of the source, which are not always exact repeats. Equal entries are not always repeated. Structures can show the parent of a compound that is named as a salt. Values without a mark were called inactive.

Regarding `O=C([C@@H](Cc1cccc(C(F)(F)F)c1)NS(=O)(=O)c1cc(F)c2c(c1)CCNC2)N1CCCC1` [(R)-PFI-2 (hydrochloride)], the gametocyte viability was 85.2 in experiment [1] (concentration: 1 µM) and 77.8 in experiment [1] (concentration: 10 µM).

On to `Clc1ccc(-c2csc(NN=C3CCCC3)n2)cc1` [CPTH2 (hydrochloride)], for which the gametocyte viability is 98.4 in experiment [1] (concentration: 1 µM) and 83.9 in experiment [1] (concentration: 10 µM).

As to `COc1nnc2ccc(N3CCC(c4ccc(OCCN5CCN(C)C(=O)[C@H]5C)cc4)CC3)nn12`, the gametocyte viability in experiment [1] (concentration: 1 µM) is 93.3; in experiment [1] (concentration: 10 µM), 90.3.

Regarding `O=C(NO)c1cccc(C(=O)NCCc2ccccc2)c1`, the gametocyte viability was 98.3 in experiment [1] (concentration: 1 µM) and 64.6 in experiment [1] (concentration: 10 µM).

As to `COc1cc(Br)c(Nc2nc(-c3c(C)nc4ncccn34)cs2)c(Br)c1`, the gametocyte viability in experiment [1] (concentration: 1 µM) is 94.5; in experiment [1] (concentration: 10 µM), 93.6.

As for `CN=C(NC)NCCCNCCCNCCCNC(=NC)NC` [Lysine-specific Demethylase Inhibitor (1C) (hydrochloride)], the gametocyte viability in experiment [1] (concentration: 1 µM) was 85.5; in experiment [1] (concentration: 10 µM), 81.1.

On to `C=C1C(=O)O[C@@H](CCC)[C@@H]1C(=O)O` [Butyrolactone 3], for which the gametocyte viability in experiment [1] (concentration: 1 µM) is 97.4; in experiment [1] (concentration: 10 µM), 89.9.

Take `Nc1ncn([C@@H]2O[C@H](CO)[C@@H](O)[C@H]2O)c(=O)n1` [5-Azacytidine]: the gametocyte viability in experiment [1] (concentration: 1 µM) is 89; in experiment [1] (concentration: 10 µM) it was 90.8.

Consider `O=C1CCc2c(ccc3ccccc23)O1` [Splitomicin], for which the gametocyte viability is 86.2 in experiment [1] (concentration: 1 µM) and 80.9 in experiment [1] (concentration: 10 µM).

In the case of `C=CC(=O)Nc1cccc(Oc2nc(Nc3ccc(N4CCN(C)CC4)cc3)ncc2Cl)c1`, the gametocyte viability in experiment [2] (concentration: 1 µM) is 103; in experiment [2] (concentration: 10 µM), 72.5.

`COc1ccc(-c2ccc3c(N4CCOCC4)nc(N4C[C@@H](C)O[C@@H](C)C4)nc3n2)cc1CO`: the values for the gametocyte viability in experiment [2] (concentration: 1 µM) and in experiment [2] (concentration: 10 µM) were 97.1 and 108, respectively.

`C=CC(=O)Nc1cccc(Oc2nc(Nc3ccc(N4CCN(C)CC4)cc3OC)ncc2Cl)c1`: the gametocyte viability in experiment [2] (concentration: 1 µM) was 91.9; in experiment [2] (concentration: 10 µM), 97.3.

As to `FC(F)(F)c1ccc(/C=C/c2nc(COc3ccc(CCCCn4ccnn4)cc3)co2)cc1` [Mubritinib (TAK 165)], the gametocyte viability in experiment [2] (concentration: 1 µM) is 95.1; in experiment [2] (concentration: 10 µM), 104.

Consider `N#CC(=C(/N)Sc1ccccc1N)/C(C#N)=C(/N)Sc1ccccc1N`, for which the gametocyte viability in experiment [2] (concentration: 1 µM) was 100; in experiment [2] (concentration: 10 µM), 103.

In the case of `CC(C)c1cnn2c(NCc3ccccc3)cc(NCCCCCCN)nc12`, the gametocyte viability is 102 in experiment [2] (concentration: 1 µM) and 86.5 in experiment [2] (concentration: 10 µM).

As to `CCCS(=O)(=O)Nc1ccc(F)c(C(=O)c2c[nH]c3ncc(Cl)cc23)c1F`, the gametocyte viability in experiment [2] (concentration: 1 µM) was 102; in experiment [2] (concentration: 10 µM), 107.

Regarding `CNC(=O)Nc1ccc(-c2nc(N3CC4CCC(C3)O4)c3cnn(C4CCC5(CC4)OCCO5)c3n2)cc1`, the gametocyte viability in experiment [2] (concentration: 1 µM) is 103; in experiment [2] (concentration: 10 µM) it was 108.

Consider `Cc1cnc(Nc2ccc(N3CCN(C)CC3)cc2)nc1Nc1cccc(S(=O)(=O)NC(C)(C)C)c1`, for which the gametocyte viability in experiment [2] (concentration: 1 µM) is 91.9; in experiment [2] (concentration: 10 µM), 66.6.

On to `O=C(NOC[C@H](O)CO)c1ccc(F)c(F)c1Nc1ccc(I)cc1F`, for which the gametocyte viability in experiment [2] (concentration: 1 µM) is 114; in experiment [2] (concentration: 10 µM), 110.

As for `CCOc1cc2ncc(C#N)c(Nc3ccc(F)c(Cl)c3)c2cc1NC(=O)/C=C/CN(C)C` [Pelitinib (EKB-569)], the results for the gametocyte viability in experiment [2] (concentration: 1 µM) and in experiment [2] (concentration: 10 µM) were 85.3 and 99.8, respectively.

`Cc1cc(Nc2cc(CN3CCOCC3)c3nc(C)c(Cc4ccc(Cl)cc4F)n3n2)n[nH]1`: the gametocyte viability was 95.6 in experiment [2] (concentration: 1 µM) and 97.8 in experiment [2] (concentration: 10 µM).

`N#C/C(=C\c1ccc(O)c(O)c1)C(N)=O`: the gametocyte viability was 93.5 in experiment [2] (concentration: 1 µM) and 98 in experiment [2] (concentration: 10 µM).

Turning to `NC(N)=NCCNS(=O)(=O)c1cccc2cnccc12`, the gametocyte viability in experiment [2] (concentration: 1 µM) and in experiment [2] (concentration: 10 µM) was 107 in each case.

For the compound `Oc1ccc(-c2nc(-c3ccc(F)cc3)c(-c3ccncc3)[nH]2)cc1`, the gametocyte viability in experiment [2] (concentration: 1 µM) is 112 and 117; in experiment [2] (concentration: 10 µM), 115 and 132.

Take `CCC[C@H](NC(=O)/C(C#N)=C/c1cccc(Br)n1)c1ccccc1`: the gametocyte viability in experiment [2] (concentration: 1 µM) was 114; in experiment [2] (concentration: 10 µM), 106.

On to `CO[C@@H]1[C@H](N(C)C(=O)c2ccccc2)C[C@H]2O[C@]1(C)n1c3ccccc3c3c4c(c5c6ccccc6n2c5c31)C(=O)NC4`, for which the gametocyte viability in experiment [2] (concentration: 1 µM) was 91.1; in experiment [2] (concentration: 10 µM), 95.9.

On to `O=c1c(O)c(-c2ccc(O)c(O)c2)oc2cc(O)cc(O)c12` [Quercetin (Sophoretin)], for which the gametocyte viability in experiment [2] (concentration: 1 µM) is 105; in experiment [2] (concentration: 10 µM), 108.

As for `Cc1c(CN2CCN(C(=O)[C@H](C)O)CC2)sc2c(N3CCOCC3)nc(-c3cnc(N)nc3)nc12`, the results for the gametocyte viability in experiment [2] (concentration: 1 µM) and in experiment [2] (concentration: 10 µM) were 106 and 109, respectively.

For `COC(=O)Nc1ccc(-c2nc(N3CCOCC3)c3cnn(C4CCN(Cc5cccnc5)CC4)c3n2)cc1`, the gametocyte viability is 115 in experiment [2] (concentration: 1 µM) and 117 in experiment [2] (concentration: 10 µM).

The values above are taken from the supplement of paper PMC12297408.
